# Screening data (PubChem BioAssay)
# This is a sample that favours compounds with a hit; in the whole collection about 1.8% have one here.
# pCIP destab: lowers stability of the mouse p/CIP coactivator protein. Q05BA5. F442A p/CIP-EGFP cells, EGFP fluorescence, 16 h. decrease of EGFP signal, % at 10 µM. 290,000 compounds, 0.01% hits. AID 1984;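 active means EGFP signal decrease of at least 30% at 10 µM or well 3 SD below plate mean, unless failing retest; inactive means the rest, including hits failing retest or dose response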
# NadD inh: NadD (S. aureus) enzyme inhibition; purified NadD enzyme, colorimetric absorbance read-out; inhibition, % at 20 µM; 360,000 compounds, 0.78% hits; AID 602399; in the data active means inhibition above about 26%
# PHOSPHO1 block: inhibitors of human PHOSPHO1 phosphatase; Q8TCT1; recombinant PHOSPHO1, absorbance phosphatase assay; inhibition, % at 13.3 µM; 290,000 compounds, 1.1% hits; AID 1565; in the data active means inhibition above about 60%
# Target sequence (Q8TCT1 whole entry, looked up): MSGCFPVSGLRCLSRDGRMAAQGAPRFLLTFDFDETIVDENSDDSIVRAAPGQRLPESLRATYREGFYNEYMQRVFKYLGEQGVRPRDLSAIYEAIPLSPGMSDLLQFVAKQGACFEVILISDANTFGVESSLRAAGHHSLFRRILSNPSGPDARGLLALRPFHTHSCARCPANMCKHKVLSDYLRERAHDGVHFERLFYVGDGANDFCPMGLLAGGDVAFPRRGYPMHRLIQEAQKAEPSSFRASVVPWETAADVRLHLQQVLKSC
# UBC9 SUMO inh: inhibitors of human SUMOylation (UBC9); P63279; HTRF SUMOylation assay, SAE1/SAE2 + UBC9, in vitro; inhibition, % at 35 µM; 290,000 compounds, 0.36% hits; in the data active means inhibition above about 50%, passing the limit was not always enough
# Target sequence (P63279 whole entry, looked up): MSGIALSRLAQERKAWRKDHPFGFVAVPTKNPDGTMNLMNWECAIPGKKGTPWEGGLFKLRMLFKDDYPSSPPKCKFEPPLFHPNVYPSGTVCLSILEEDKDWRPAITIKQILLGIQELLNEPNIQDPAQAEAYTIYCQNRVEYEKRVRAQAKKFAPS
# NadD inh conf: NadD (S. aureus) inhibition, single concentration confirmation. shares compounds with NadD inh. purified S. aureus NadD, colorimetric enzyme assay. inhibition, % at 20 µM. 2,000 compounds, 13% hits; in the data active means inhibition mostly above about 42%, no sharp cut-off; inactive means mostly below about 42%
# Starred values were filed as active, the others as inactive; / = not tested or not shown.
SMILES,pCIP destab,NadD inh,PHOSPHO1 block,UBC9 SUMO inh,NadD inh conf
CC(=O)Nc1ccc(NC(=O)CSc2nccn2Cc2ccccc2)cc1,-14,1,31,13,/
O=C(COc1cccc2ccccc12)N/N=C/c1ccc(Sc2nc3ccccc3s2)o1,2,36*,54,14,27
O=[N+]([O-])c1cc(/C=N/Nc2nc(N3CCOCC3)nc(N3CCOCC3)n2)ccc1Cl,-13,3,-2,13,/
Nc1ccc2c(c1)C/C(=C/c1ccco1)C2=O,-3,31*,5,85*,8
COc1cc(C)c(C(=O)CSc2nnc(CNC(=O)c3ccco3)n2C)cc1C,-12,3,28,19,/
C#CCNCCS(=O)(=O)N(Cc1ccc(Br)cc1)[C@@H](C)C(=O)O,/,-6,/,/,/
O=C(NNc1nc2c(F)cccc2s1)c1cc(=O)c2ccccc2o1,-5,15,20,-2,/
Cc1sc2ncnc(N3CCC(C(=O)Nc4sc5c(c4C(N)=O)CCC(C)C5)CC3)c2c1C (centres undefined),/,31*,/,/,11
C#CCN(C[C@H]1[C@H](OC(=O)Nc2cccs2)[C@H](OC(=O)Nc2cccs2)C[C@H]2C(=O)N(c3ccccc3)C(=O)[C@@H]12)S(=O)(=O)c1ccc(C)cc1,/,35*,/,/,50*
Cc1ccc(Cn2nnc3c(=O)[nH]c(C4CCN(S(=O)(=O)c5ccc(S(=O)(=O)NC6CC6)cc5)CC4)nc32)cc1,-18,31*,35,1,44*
Nc1c(C(=O)Nc2nccs2)sc2nc(-c3cccs3)cc(C(F)(F)F)c12,-9,8,58,16,/
CC(Nc1nc(=S)nc(Nc2ccc(F)cc2)[nH]1)c1ccccc1 (centres undefined),0,31*,10,2,37
O=C(N/N=C/c1cn(-c2cccs2)nc1-c1ccccc1)c1ccccc1O,-10,34*,-5,-25,19
CC(Nc1nc(-c2ccc(F)cc2)cs1)c1nc2cc(Cl)c(Cl)cc2n1CCCO (centres undefined),/,19,/,/,/
CC(C)CC(=O)N1CCN(Cc2ccc(Cl)cc2)CC1,7,0,29,4,/
COc1ccc(C(=O)Nc2nc3c(s2)Cc2cc(OC)ccc2-3)cc1,1,38*,-10,80,9
Cc1ccc(C(=O)N2N=C(c3cccc(NS(C)(=O)=O)c3)CC2c2cccs2)cc1 (centres undefined),-8,-2,33,10,/
CC(NC(=O)C(=O)N1CCOCC1)C(c1cccs1)N1CCN(c2ccccc2)CC1 (centres undefined),3,-8,26,4,/
Cc1nc(C(F)(F)F)ccc1C(=O)N1CCC1(C)C(=O)NS(=O)(=O)c1c(C)noc1C (centres undefined),/,4,/,/,/
COC(=O)c1sc2ccccc2c1NC(=O)c1ccc(S(=O)(=O)N2CCC(C)CC2)cc1,0,0,-2,2,/
N#C/C(=C/c1cn(-c2ccccc2)nc1-c1cccc(OCc2ccc(F)cc2)c1)C(=O)NCCCn1ccnc1,-4,37*,2,-12,-4
Cc1ccc(C(=O)Nc2nc(-c3ccccn3)cs2)o1,-12,7,15,-12,/
COc1ccc(-c2nn(-c3ccccc3)cc2/C=N/NC(=O)c2cccc(S(=O)(=O)Nc3ccccc3OC)c2)cc1,-7,45*,1,13,31
COC(=O)[C@]12CCCCC=C1N(Cc1ccco1)C(=O)[C@H](CC(=O)NCc1cccc(C(F)(F)F)c1)C2,/,3,/,/,/
CNc1ccc(Br)cc(C(=O)/C=C/c2ccc(Cl)cc2Cl)c1=O,-9,62*,4,41,14
SMILES,pCIP destab,NadD inh,PHOSPHO1 block,UBC9 SUMO inh,NadD inh conf
O=C(CC[C@H]1O[C@@H](n2ccc(=O)[nH]c2=O)[C@H](O)[C@@H]1O)N1CCN(Cc2cccc3ccccc23)CC1,/,-3,/,/,/
N#C/C(=C\c1c[nH]c2ccccc12)C(=O)Nc1ncc(Cc2ccc(Cl)cc2Cl)s1,-12,38*,2,-8,-5
Oc1ccc(/C=N/Nc2cc(N3CCCC3)nc(N3CCCC3)n2)cc1,9,14,-50,94,/
NS(=O)(=O)c1cccc(NC(=O)CN2CCc3ccccc32)c1,-7,38*,-6,11,-4
CCCCC1=CC2=CC(=O)C(C)(OC(=O)C3CCCC3)C(=O)C2=CO1 (centres undefined),-11,53*,-53,15,29
COc1ccccc1NC(=O)c1c(Nc2ccccc2C)sc(C(=O)Nc2cccc(Cl)c2)c1N,2,35*,-45,-25,47*
Cn1cc(C(=O)c2ccc(Cl)cc2Cl)cc1C(=O)N/N=C(\N)COc1ccc(Cl)cc1,-2,32*,48,-43,35
COc1ccc(C(C)=O)cc1COC(=O)c1ccc(C)c(S(=O)(=O)N2CCOCC2)c1,/,8,/,/,/
C#CCOCCOCCOCCNc1nc(N2CCN(C(=O)CCCCCCCCCCNC(=O)[C@H](CCCCN)n3cc(CCO)nn3)CC2)nc(N2CCN(C(=O)CCCCCCCCCCNC(=O)[C@H](CCCCN)n3cc(CCCC(=O)O)nn3)CC2)n1,/,12,/,/,/
COc1cc(CC(=O)C(=O)O)oc(=O)c1,/,-2,/,/,/
Nc1ncc2c(n1)-c1cc(Cl)ccc1SC2,10,29*,-15,-4,5
COc1ccc(NS(=O)(=O)c2cccc(C(=O)N/N=C(/C)c3ccc(-n4ccnc4)cc3)c2)cc1,/,16,/,/,/
CCn1nccc1NC(=O)c1csc([C@@H]2C[C@H](O)[C@@H](CO)O2)n1,/,-7,/,/,/
COc1cc(/C=C2\SC(=O)N(Cc3ccc(Cl)cc3)C2=O)cc([N+](=O)[O-])c1O,-1,37*,53,26,11
CC(C)C[C@H]1CNC(=S)N1C[C@H]1CCCN1C[C@H](CC(C)C)N1C[C@H](Cc2ccc(O)cc2)N(CC2CCCCC2)C1=S,/,41*,/,/,11
Cc1c(OCC(=O)NCC(O)c2ccccc2)ccc2c3c(c(=O)oc12)CCCC3 (centres undefined),-21,1,18,8,/
Nc1ccccc1Sc1ccc(C(=O)c2ccccc2C(=O)O)cc1[N+](=O)[O-],3,9,-19,9,/
O=C(c1cc2sccc2n1Cc1ccc(F)cc1)N1CCN(c2nc3ccccc3s2)CC1,-22,55*,14,-56,32
CC(C)=CCC/C(C)=C/CNC(=O)C[C@H]1C[C@H](C(=O)N2CCOCC2)[C@@]2(CCC3CCCC3)c3[nH]c4cc(-c5ccco5)ccc4c3CCN2C1=O,/,46*,/,/,12
